PubChem BioAssay (Tox21)
Records with an inconclusive call do not appear. Activity calls are given as the source filed them. Unless noted, the call rests on the fitted dose curve; in most records, active means well fitted curve in the direction sought with a large enough effect in the repeat runs; inconclusive means weak or mixed curves; inactive means no such curve, though single readings can be large; an effect the other way counts as inactive or inconclusive.

Tests used:
[1] = target: Androgen receptor (Homo sapiens) (UniProt P10275); assay: qHTS assay to identify small molecule antagonists of the androgen receptor (AR) signaling pathway using the MDA cell line in the presence of 0.5 nM R1881 (AID 1259243); further: nearly all actives have a fitted effect of over 50% in size
Outline: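 We exposed MDA-kb2 cells to compounds under 0.5 nM R1881 stimulation for 16 hr at 37C and quantified MMTV-driven luciferase by luminescence.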

[2] = target: Estrogen receptor (Homo sapiens) (UniProt P03372); assay: qHTS assay to identify small molecule antagonists of the estrogen receptor alpha (ER-alpha) signaling pathway using the BG1 cell line in the presence of 0.1 nM 17-beta-estradiol (AID 1259244); further: nearly all actives have a fitted effect of over 50% in size
Outline: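 VM7Luc4E2; 4xERE-luciferase; 0.1 nM E2 final; 22 h co-incubation, 37C; ONE-Glo luminescence after 30 min at room temperature.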

[3] = qHTS assay to identify small molecule HDAC inhibitors (AID 1259364);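 further: wild-type HCT-116 cells with endogenous class I/II HDAC activity; top concentration of the series differs between compounds; nearly all actives have a fitted effect of over 45% in size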
Outline: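 Relative class I and II HDAC activity is taken from the luminogenic signal in HCT-116 cells, with compound exposure 2 hr and reagent development 30 min at room temperature.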

[4] = qHTS assay to identify small molecule HDAC inhibitors - cell viability counter screen (AID 1259365); further: series mostly up to about 92 µM; nearly all actives have a fitted effect of over 50% in size
Outline: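 After overnight seeding at 1,500 cells per well, wild-type HCT-116 cultures took up compounds in DMSO for 2hr at 37 C. Viable cell content came from luminescence with CellTiter-Glo.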

[5] = qHTS assay to identify small molecule agonists of the sonic hedgehog signaling (Shh) pathway - cell viability counter screen (AID 1259366); further: nearly all actives have a fitted effect of over 50% in size
Outline: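 Same-well cytotoxicity read. Gli1-Luc reporter 3T3 cells; compounds 24hr, 37C/5% CO2; CellTiter-Fluor fluorescence.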

[6] = qHTS assay to identify small molecule antagonists of the sonic hedgehog signaling (Shh) pathway - cell viability counter screen (AID 1259367); further: nearly all actives have a fitted effect of over 55% in size
Outline: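 Using CellTiter-Fluor, viability of Gli1-Luc reporter 3T3 cells is read by fluorescence in the wells used for the Shh luciferase assay. Treatment lasts 23 hr with conditioned medium, then reagent 1 hr at 37C.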

[7] = qHTS assay to identify small molecule agonists of the sonic hedgehog signaling (Shh) pathway (AID 1259368; calls by dose curve;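 further: NIH/3T3-derived 3T3Gli1-Luc cells carrying a stable Gli1-driven firefly luciferase reporter; series mostly up to about 92 µM; nearly all actives have a fitted effect of over 15% in size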)
Outline: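 Mouse fibroblast (NIH/3T3) reporter cells with stably integrated Gli1-Luc were treated 24 hr with compound; firefly luciferase luminescence served as the read-out.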

[8] = qHTS assay to identify small molecule antagonists of the sonic hedgehog signaling (Shh) pathway (AID 1259369; calls by dose curve; further: nearly all actives have a fitted effect of over 45% in size)
Outline: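 Conditioned medium drives Shh signalling in 3T3Gli1-Luc cells; compounds in DMSO co-applied, 24hr at 37 C, then luciferase luminescence.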

[9] = qHTS assay to identify small molecule agonists of the androgen receptor (AR) signaling pathway in the presence of an antagonist - cell viability counter screen (AID 1259379);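 further: MDA-kb2 human breast cancer cells carrying an MMTV luciferase reporter; series mostly up to about 92 µM; nearly all actives have a fitted effect of over 25% in size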
Outline: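 A CellTiter-Fluor read-out measured viability of MDA-kb2 reporter cells (MMTV promoter with AR and GR response elements). Treatment: nilutamide 3.0uM final with compounds at 15 concentrations, 16 hr, 37C, 0% CO2.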

[10] = target: Androgen receptor (Homo sapiens) (UniProt P10275); assay: qHTS assay to identify small molecule agonists of the androgen receptor (AR) signaling pathway in the presence of an antagonist (AID 1259381; calls by dose curve; further: nearly all actives have a fitted effect of over 15% in size)
Outline: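 Using human MDA-kb2 cells with an MMTV promoter–luciferase construct (AR and GR response elements), agonist activity is scored under 3.0uM nilutamide (final) co-treatment; 16hr incubation, 37C, luminescence readout via ONE-Glo.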

[11] = qHTS assay to identify small molecule antagonists of the estrogen receptor beta (ER-beta) signaling pathway - cell viability counter screen (AID 1259382); further: series mostly up to about 92 µM; nearly all actives have a fitted effect of over 55% in size
Outline: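 Agonist-stimulated (1nM E2) ER-beta-UAS-bla HEK293T cells are incubated with library compounds for 16 hr at 37C. Cell viability is then assessed in the reporter-assay wells by adding CellTiter-Glo and reading luminescence after 30 min.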

[12] = target: Estrogen receptor (Homo sapiens) (UniProt P03372); assay: qHTS assay to identify small molecule agonists of the estrogen receptor alpha (ER-alpha) signaling pathway in the presence of an antagonist (AID 1259383; calls by dose curve; further: top concentration of the series differs between compounds; nearly all actives have a fitted effect of over 15% in size)
Outline: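 Using VM7Luc4E2 cells seeded 24hr before treatment, antagonist ICI-182,780 (10.0nM final) was added, followed by compounds at 15 concentrations. Plates incubated 22hr; ONE-Glo luminescence quantified reporter activity.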

[13] = qHTS assay to identify small molecule agonists or antagonists of the thyroid stimulating hormone receptor (TSHR) signaling pathway - wild type cell line counter screen (AID 1259384; calls by dose curve)
Outline: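 Counter screen in untransfected Hek293: compounds (15-point titration, triplicate) plus phosphodiesterase inhibitor Ro20-1724 added after 18 h plating; 30 min RT. Intracellular cAMP via competitive d2/cryptate immunoassay, 1 h incubation.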

[14] = target: Thyrotropin receptor (Homo sapiens) (UniProt P16473); assay: qHTS assay to identify small molecule antagonists of the thyroid stimulating hormone receptor (TSHR) signaling pathway (AID 1259385; calls by dose curve; further: nearly all actives have a fitted effect of over 20% in size)
Outline: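 Antagonist mode: compound-treated TSHR-expressing HEK293 cells were stimulated with 1.5 ng/mL TSH (final) in presence of Ro20-1724 for 30 min at RT. HTRF cAMP detection after 1 h; each compound tested at 15 concentrations, triplicate.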

[15] = qHTS assay to identify small molecule agonists of the estrogen receptor alpha (ER-alpha) signaling pathway in the presence of an antagonist - cell viability counter screen (AID 1259386);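 further: series mostly up to about 92 µM; cells exposed to compounds for 22 h at 37 °C before the viability read; nearly all actives have a fitted effect of over 30% in size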
Outline: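 ICI-182,780 at 10.0nM final accompanies the compound titration (15 concentrations, 22hr, 37C) on VM7Luc4E2 cells. The CellTiter-Fluor fluorescence readout runs in the same wells as the luciferase assay.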

[16] = target: Progesterone receptor (Homo sapiens) (UniProt P06401); assay: qHTS assay to identify small molecule agonists of the progesterone receptor (PR) signaling pathway (AID 1346784; calls by dose curve; further: nearly all actives have a fitted effect of over 30% in size)
Outline: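 Compounds were tested for PR agonism in HEK 293T cells bearing a beta-lactamase gene under UAS control. Treatment lasted 16 hr at 37C; signal came from fluorescence of a FRET substrate.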

[17] = qHTS assay to identify small molecule agonists of the estrogen receptor beta (ER-beta) signaling pathway - cell viability counter screen (AID 1259380); further: nearly all actives have a fitted effect of over 30% in size
Outline: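 Cells used were ER-beta-UAS-bla HEK293T in medium with 2% charcoal-stripped FBS. They were treated for 16 hr at 37C. Viability came from CellTiter-Glo luminescence.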

[18] = target: Estrogen receptor beta (Homo sapiens) (UniProt Q92731); assay: qHTS assay to identify small molecule antagonists of the estrogen receptor beta (ER-beta) signaling pathway (AID 1259378; active means well fitted inhibition curve with a large enough effect in the signal ratio in the repeat runs, not every such curve was filed as active; the % refers to the signal ratio)
Outline: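 Antagonist mode: compounds added to beta-lactamase reporter HEK293T ER-beta-UAS cells stimulated with E2 (1nM final), 16 hr at 37C. LiveBLAzer B/G FRET substrate, 2 hours room temperature, fluorescence read-out.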

[19] = target: Estrogen receptor beta (Homo sapiens) (UniProt Q92731); assay: qHTS assay to identify small molecule agonists of the estrogen receptor beta (ER-beta) signaling pathway (AID 1259377; active means well fitted activation curve with a large enough effect in the signal ratio in the repeat runs, not every such curve was filed as active; the % refers to the signal ratio)
Outline: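 Read-out: beta-lactamase FRET fluorescence. Cell line: ER-beta-UAS-bla HEK293T in 2% charcoal-stripped FBS. Exposure: 16 hr at 37C. Substrate step: 2 h at room temperature.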
On the % scale 0 is the no-effect control and ±100 the full control effect.

Sequence of Progesterone receptor (Homo sapiens) (P06401 whole entry, looked up): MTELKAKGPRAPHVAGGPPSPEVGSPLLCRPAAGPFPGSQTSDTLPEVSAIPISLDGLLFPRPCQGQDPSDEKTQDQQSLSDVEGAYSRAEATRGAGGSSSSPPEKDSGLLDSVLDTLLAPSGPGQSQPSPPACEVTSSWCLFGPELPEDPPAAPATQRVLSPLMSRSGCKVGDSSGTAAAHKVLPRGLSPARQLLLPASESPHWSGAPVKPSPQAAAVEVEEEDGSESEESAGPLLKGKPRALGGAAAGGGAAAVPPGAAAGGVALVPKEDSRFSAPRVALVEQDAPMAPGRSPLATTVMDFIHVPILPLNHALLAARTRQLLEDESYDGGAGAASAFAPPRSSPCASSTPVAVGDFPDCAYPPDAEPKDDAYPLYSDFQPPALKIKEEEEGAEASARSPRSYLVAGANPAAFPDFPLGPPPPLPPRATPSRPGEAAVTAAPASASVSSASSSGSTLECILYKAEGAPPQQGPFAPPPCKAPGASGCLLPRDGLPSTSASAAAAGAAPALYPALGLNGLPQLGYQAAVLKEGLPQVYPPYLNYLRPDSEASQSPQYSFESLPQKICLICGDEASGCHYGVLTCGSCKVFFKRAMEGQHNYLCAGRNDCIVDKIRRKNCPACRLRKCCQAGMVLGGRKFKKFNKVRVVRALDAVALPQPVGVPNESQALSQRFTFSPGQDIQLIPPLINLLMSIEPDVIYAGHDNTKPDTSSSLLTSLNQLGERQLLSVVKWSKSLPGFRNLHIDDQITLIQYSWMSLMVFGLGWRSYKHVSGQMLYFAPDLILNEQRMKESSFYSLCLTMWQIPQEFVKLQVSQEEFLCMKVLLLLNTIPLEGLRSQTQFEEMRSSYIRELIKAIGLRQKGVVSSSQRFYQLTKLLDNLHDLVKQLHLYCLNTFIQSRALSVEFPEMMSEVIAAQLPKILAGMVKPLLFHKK
Sequence of Estrogen receptor (Homo sapiens) (P03372 whole entry, looked up): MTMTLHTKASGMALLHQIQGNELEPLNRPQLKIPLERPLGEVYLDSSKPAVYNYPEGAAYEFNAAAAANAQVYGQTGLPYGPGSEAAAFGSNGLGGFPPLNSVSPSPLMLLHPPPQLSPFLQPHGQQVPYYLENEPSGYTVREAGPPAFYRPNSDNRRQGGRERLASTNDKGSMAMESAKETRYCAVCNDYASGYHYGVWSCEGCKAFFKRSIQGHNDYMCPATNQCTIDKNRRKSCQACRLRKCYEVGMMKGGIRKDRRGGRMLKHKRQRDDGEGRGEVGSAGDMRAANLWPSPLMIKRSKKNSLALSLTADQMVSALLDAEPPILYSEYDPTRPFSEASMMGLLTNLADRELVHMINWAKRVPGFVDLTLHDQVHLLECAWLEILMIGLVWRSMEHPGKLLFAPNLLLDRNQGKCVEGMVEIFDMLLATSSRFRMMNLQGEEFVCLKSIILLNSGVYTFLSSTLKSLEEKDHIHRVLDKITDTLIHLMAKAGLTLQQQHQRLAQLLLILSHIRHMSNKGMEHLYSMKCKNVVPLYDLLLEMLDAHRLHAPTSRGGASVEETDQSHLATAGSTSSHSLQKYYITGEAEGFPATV
Sequence of Androgen receptor (Homo sapiens) (P10275 whole entry, looked up): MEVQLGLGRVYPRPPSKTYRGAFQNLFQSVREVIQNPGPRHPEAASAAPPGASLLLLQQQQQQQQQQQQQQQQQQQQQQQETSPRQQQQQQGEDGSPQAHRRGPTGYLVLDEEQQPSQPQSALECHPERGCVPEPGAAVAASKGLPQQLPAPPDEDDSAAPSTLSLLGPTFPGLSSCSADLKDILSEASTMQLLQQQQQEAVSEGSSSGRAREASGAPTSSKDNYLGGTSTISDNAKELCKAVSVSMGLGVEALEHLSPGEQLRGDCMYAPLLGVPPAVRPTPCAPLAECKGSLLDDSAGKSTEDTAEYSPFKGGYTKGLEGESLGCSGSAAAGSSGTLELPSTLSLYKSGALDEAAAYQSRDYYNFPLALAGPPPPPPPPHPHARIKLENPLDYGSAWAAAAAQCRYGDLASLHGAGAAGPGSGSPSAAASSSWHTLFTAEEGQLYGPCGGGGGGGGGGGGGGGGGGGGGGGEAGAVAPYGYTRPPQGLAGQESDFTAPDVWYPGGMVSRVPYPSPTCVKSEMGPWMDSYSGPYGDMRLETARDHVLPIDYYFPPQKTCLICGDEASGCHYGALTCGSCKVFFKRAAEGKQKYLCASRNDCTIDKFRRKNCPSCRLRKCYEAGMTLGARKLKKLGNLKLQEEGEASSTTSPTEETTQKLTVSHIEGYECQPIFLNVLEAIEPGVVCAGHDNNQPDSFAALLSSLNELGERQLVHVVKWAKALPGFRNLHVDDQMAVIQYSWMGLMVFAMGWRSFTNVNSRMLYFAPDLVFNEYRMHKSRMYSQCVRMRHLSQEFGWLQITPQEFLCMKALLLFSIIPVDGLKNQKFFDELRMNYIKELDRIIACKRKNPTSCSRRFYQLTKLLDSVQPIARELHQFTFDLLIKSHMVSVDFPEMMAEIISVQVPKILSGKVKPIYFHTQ
Sequence of Thyrotropin receptor (Homo sapiens) (P16473 whole entry, looked up): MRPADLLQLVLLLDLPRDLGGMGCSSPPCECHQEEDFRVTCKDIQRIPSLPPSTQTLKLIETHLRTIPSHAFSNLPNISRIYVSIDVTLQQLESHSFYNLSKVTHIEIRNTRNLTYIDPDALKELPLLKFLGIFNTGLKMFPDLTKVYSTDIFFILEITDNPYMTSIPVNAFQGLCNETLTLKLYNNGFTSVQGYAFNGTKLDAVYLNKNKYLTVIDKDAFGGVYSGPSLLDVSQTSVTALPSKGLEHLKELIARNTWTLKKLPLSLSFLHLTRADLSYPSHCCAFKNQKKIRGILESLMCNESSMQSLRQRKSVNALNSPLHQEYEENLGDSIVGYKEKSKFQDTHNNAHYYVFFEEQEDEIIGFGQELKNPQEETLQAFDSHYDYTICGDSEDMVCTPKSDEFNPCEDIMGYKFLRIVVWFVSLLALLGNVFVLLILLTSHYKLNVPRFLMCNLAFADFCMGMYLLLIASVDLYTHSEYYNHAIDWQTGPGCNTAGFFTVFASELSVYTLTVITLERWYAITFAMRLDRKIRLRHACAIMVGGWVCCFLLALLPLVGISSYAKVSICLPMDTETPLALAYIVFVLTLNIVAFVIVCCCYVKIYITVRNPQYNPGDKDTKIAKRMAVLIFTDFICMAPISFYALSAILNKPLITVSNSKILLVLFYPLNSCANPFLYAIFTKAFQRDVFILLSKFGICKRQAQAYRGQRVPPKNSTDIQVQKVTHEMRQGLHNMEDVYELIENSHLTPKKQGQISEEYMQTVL
Sequence of Estrogen receptor beta (Homo sapiens) (Q92731 whole entry, looked up): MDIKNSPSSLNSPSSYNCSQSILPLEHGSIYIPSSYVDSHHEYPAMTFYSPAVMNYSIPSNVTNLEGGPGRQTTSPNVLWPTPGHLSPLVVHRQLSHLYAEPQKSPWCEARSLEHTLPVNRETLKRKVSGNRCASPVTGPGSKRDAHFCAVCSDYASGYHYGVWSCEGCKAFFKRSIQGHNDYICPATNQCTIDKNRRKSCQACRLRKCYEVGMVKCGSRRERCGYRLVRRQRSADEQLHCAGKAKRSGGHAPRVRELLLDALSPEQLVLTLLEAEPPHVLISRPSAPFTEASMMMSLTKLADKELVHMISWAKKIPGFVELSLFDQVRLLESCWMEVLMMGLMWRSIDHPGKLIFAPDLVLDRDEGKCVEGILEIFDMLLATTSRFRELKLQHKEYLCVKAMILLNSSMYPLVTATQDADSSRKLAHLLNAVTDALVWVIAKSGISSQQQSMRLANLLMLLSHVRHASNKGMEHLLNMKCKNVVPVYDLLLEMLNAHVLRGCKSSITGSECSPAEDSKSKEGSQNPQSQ

CCc1cccc(CC)c1NC(=O)C(=O)O
inactive: Potency [1] | Potency [2] | Potency [3] | Potency [4] | Potency [5] | Potency [6] | Potency [7] | Potency [8] | Potency [9] | Potency [10] | Potency [11] | Potency [12] | outcome [13] | Potency [14] | Potency [15] | outcome [16]

OCCCc1cccnc1
inactive: Potency [1] | Potency [2] | Potency [3] | Potency [4] | Potency [6] | Potency [7] | Potency [8] | Potency [9] | Potency [17] | Potency [11] | Potency [12] | outcome [13] | Potency [14] | Potency [15] | outcome [16]

Cc1ccc(O)cn1
inactive: Potency [1] | Potency [2] | Potency [3] | Potency [4] | Potency [5] | Potency [6] | Potency [7] | Potency [18] | Potency [9] | Potency [17] | Potency [10] | Potency [11] | Potency [12] | outcome [13] | Potency [14] | Potency [15]

CCO[Si](C)(C)OCC
inactive: Potency [1] | Potency [2] | Potency [3] | Potency [4] | Potency [5] | Potency [6] | Potency [7] | Potency [8] | Potency [9] | Potency [17] | Potency [11] | Potency [12] | Potency [14] | Potency [15]

CC1CCCCC1
inactive: Potency [1] | Potency [2] | Potency [3] | Potency [4] | Potency [6] | Potency [7] | Potency [8] | Potency [19] | Potency [18] | Potency [9] | Potency [17] | Potency [11] | Potency [12] | outcome [13] | Potency [15] | outcome [16]

COc1ccccc1C=O
inactive: Potency [1] | Potency [2] | Potency [3] | Potency [4] | Potency [6] | Potency [7] | Potency [8] | Potency [19] | Potency [18] | Potency [17] | Potency [11] | Potency [12] | Potency [14] | Potency [15] | outcome [16]

CCOC(OCC)C(=O)c1ccccc1
inactive: Potency [1] | Potency [2] | Potency [3] | Potency [4] | Potency [6] | Potency [7] | Potency [8] | Potency [19] | Potency [18] | Potency [9] | Potency [17] | Potency [11] | Potency [12] | Potency [15]

COc1cc(C(C)C)c2c(c1)S(=O)(=O)N(COc1cc(=O)n3cccc(OCCN4CCCCC4)c3n1)C2=O
inactive: activity, negative = inhibition [1] -16.6% [at 19 µM] | activity change, negative = inhibition [2] -10.3% [at 19 µM] | activity change, negative = inhibition [3] -2.47% [at 19 µM] | activity change, negative = cytotoxicity [4] -0.608% [at 19 µM] | viability change, negative = cytotoxic [5] -0.671% [at 19 µM] | activity change [7] 1.72% [at 18.9 µM, active compounds read high] | activity change, negative = cytotoxicity [9] 0.166% [at 19 µM] | activity change, negative = cytotoxicity [17] -6.94% [at 19 µM] | activation [10] -1.84% [at 19 µM] | activity change, negative = cytotoxicity [11] -17.6% [at 19 µM] | activation [12] -2.57% [at 19 µM] | cAMP activity change [13] 5.85% [at 18.9 µM] | activity change, negative = inhibition [14] -0.822% [at 19 µM] | activity change, negative = cytotoxicity [15] 4.42% [at 19 µM]

C[Si](C)O[Si](C)C
inactive: Potency [1] | Potency [2] | Potency [3] | Potency [4] | Potency [6] | Potency [7] | Potency [8] | Potency [19] | Potency [18] | Potency [9] | Potency [17] | Potency [11] | Potency [12] | outcome [13] | Potency [14] | Potency [15] | outcome [16]
